Here are results for 15 compounds from PubChem BioAssay.

Each structure is given as a SMILES string. The source made the active and inactive calls.

Assay [1] concerns PRMT1 (protein arginine N-methyltransferase 1). The assay can be described thus: PRMT1 binders on small-molecule microarrays, primary screen, biochemical, small-molecule microarray, 635 nm fluorescence (AID 1088).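 Note: binding of Prmt1 protein to compounds spotted on small-molecule microarray slides.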 To be noted: small-molecule microarray binding, higher = more signal.
Assay [2] can be described thus: yeast growth modulation, basal conditions, primary screen, YJM789 clinical isolate, OD600, 24 h (AID 1089).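 Note: growth of clinical yeast isolate S. cerevisiae YJM 789 seeded 1000 cells per well; test concentration not given here.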 To be noted: S. cerevisiae YJM789 growth, higher = more signal, called active from +8 up or from −8 down.
Assay [3] is described as follows: fission yeast growth modulation, primary screen, strain 972, OD600, 24 h, no modulator (AID 1090).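 Note: basal condition with compound alone and no growth modifier present; test concentration not given here.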 To be noted: S. pombe 972 growth, higher = more signal, called active from +8 up or from −8 down.
Assay [4] can be described thus: S. cerevisiae growth modulation with rapamycin, primary screen, strain BY4716, OD600, 96 h (AID 1091). Note: test concentration not given here. To be noted: higher = more signal, called active from +8 up or from −8 down.
In assay [5] the target is Torsin-1A-interacting protein 2 (Homo sapiens) (UniProt Q8NFQ8). The assay can be described thus: LULL1 binders on small-molecule microarray, primary screen, cell lysate, human LULL1 lysate, 635/667 nm fluorescence (AID 1092).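 Note: probe is lysate of COS7 cells overexpressing human LULL1; score merges per-feature 667 nm fluorescence with signal-to-noise.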 As to conditions: hLULL1 lysate binding, 635 nm fluorescence, higher = more signal.
Sequence of Torsin-1A-interacting protein 2 (Homo sapiens) (Q8NFQ8 whole entry, looked up): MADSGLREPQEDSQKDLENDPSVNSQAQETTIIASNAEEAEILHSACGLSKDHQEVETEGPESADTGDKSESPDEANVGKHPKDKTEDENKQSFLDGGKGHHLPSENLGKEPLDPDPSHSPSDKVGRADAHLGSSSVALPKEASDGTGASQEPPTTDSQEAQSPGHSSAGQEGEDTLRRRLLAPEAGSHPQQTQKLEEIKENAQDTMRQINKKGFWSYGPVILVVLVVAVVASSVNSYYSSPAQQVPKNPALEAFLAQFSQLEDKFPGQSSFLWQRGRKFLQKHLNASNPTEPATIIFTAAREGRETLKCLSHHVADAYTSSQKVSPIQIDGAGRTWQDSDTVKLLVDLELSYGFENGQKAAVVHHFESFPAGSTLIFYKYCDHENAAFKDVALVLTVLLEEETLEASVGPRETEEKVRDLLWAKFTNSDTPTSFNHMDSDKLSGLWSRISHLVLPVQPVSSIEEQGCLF
Assay [6] is described as follows: E. coli growth modulation, two-sided OD650, primary screen, E. coli filamentation project, strain DRC41, 24 h (AID 1093).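 Note: MC1000 strain lacking acrAB efflux and sulA so SOS filamentation is blocked; test concentration not given here.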 To be noted: OD650, 24 h, higher = more signal, called active from +8 up or from −8 down.
Assay [7] in a line: small-molecule microarray binders of probe aLefty2, primary screen, biochemical, biotinylated probe, 635/667 nm fluorescence (AID 1094).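 Note: score merges spot fluorescence near 667 nm with spot signal-to-noise ratio.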 To be noted: higher = more signal.
The subject of assay [8] is Noggin (protein binding on small-molecule microarray). The assay can be described thus: Noggin binders on small-molecule microarray, primary screen, biochemical, 635/667 nm fluorescence (AID 1095).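 Note: score merges 667 nm feature fluorescence with signal to noise over triplicate slides.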 To be noted: 635 nm fluorescence, higher = more signal.
The target in assay [9] is Neurogenic locus notch homolog protein 3 (Homo sapiens) (UniProt Q9UM47). The assay can be described thus: NOTCH3 binders on small-molecule microarray, primary screen, biochemical, 635/667 nm fluorescence (AID 1096). To be noted: NOTCH3 binding, 635 nm fluorescence, higher = more signal.
Sequence of Neurogenic locus notch homolog protein 3 (Homo sapiens) (Q9UM47 whole entry, looked up): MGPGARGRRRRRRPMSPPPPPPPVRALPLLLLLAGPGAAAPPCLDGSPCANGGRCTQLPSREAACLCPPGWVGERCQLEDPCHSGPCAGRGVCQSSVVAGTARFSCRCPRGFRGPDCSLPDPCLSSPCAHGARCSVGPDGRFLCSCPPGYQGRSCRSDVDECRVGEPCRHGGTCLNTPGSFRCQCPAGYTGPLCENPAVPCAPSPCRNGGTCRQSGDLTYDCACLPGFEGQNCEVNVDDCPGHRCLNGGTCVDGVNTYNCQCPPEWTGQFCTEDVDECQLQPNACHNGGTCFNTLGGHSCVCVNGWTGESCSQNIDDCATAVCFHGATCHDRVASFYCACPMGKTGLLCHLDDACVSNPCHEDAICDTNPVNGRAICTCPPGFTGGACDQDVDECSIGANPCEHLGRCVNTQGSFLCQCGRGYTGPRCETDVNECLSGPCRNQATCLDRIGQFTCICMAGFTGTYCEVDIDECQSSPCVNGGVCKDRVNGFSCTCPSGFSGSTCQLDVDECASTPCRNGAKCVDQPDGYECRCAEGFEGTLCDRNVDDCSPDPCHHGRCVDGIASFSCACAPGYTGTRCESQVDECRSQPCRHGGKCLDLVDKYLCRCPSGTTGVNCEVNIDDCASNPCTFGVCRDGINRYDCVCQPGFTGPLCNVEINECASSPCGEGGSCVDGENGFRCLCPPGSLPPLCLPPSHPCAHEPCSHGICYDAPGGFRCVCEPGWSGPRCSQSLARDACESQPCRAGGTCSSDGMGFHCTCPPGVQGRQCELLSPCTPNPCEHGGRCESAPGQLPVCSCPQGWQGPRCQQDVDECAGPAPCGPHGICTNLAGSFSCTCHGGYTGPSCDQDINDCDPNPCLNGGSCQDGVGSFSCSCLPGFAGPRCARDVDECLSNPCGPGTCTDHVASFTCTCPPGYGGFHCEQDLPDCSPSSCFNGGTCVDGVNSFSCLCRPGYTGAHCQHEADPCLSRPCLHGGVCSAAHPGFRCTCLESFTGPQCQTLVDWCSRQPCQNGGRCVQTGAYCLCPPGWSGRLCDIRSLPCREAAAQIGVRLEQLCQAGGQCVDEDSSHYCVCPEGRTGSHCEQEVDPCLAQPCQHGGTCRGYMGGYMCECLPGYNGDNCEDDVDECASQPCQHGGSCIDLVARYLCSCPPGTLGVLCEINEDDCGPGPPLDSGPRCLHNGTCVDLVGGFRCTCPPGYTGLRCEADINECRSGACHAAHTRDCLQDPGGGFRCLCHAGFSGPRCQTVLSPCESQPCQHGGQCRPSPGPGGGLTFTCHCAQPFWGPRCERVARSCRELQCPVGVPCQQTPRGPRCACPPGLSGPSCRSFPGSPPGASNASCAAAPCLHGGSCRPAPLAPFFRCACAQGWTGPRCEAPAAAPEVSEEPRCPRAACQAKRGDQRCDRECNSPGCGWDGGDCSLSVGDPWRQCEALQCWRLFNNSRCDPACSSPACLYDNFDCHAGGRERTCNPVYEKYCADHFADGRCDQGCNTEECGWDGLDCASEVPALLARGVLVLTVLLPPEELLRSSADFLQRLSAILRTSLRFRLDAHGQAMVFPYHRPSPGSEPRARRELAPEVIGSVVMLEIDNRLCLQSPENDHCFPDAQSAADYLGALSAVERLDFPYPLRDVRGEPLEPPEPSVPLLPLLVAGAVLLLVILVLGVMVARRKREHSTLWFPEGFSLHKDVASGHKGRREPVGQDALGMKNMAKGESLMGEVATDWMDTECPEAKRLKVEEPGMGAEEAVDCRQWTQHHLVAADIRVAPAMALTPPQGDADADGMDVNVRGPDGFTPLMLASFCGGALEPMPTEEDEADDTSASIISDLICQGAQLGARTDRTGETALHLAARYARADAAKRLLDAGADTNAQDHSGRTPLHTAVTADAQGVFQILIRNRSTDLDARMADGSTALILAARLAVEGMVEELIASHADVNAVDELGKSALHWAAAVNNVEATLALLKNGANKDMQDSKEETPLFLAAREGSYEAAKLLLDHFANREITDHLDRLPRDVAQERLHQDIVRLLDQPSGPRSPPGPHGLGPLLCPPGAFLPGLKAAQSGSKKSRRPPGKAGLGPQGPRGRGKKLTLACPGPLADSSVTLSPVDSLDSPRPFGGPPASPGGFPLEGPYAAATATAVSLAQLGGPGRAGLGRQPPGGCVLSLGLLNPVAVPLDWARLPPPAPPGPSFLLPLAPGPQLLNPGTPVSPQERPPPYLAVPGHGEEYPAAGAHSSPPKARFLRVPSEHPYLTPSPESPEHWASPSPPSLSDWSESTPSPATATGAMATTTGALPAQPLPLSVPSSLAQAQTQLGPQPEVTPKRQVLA
A short description of assay [10]: small-molecule microarray binders of probe aEGFR, primary screen, biochemical, biotinylated probe, 635/667 nm fluorescence (AID 1097).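 Note: probe is a biotinylated anti-EGFR antibody binding compounds printed on slides; score combines fluorescence near 667 nm and signal to noise of each spot.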 To be noted: higher = more signal.

`O=C1N(CCS(=O)(=O)c2ccccc2)c2ccccc2[C@H]2OC(c3ccc(OCCCO)cc3)=N[C@@]12Cc1ccccc1`: the composite z-score in assay [1] stood at 1.55; in [5], 2.36; in assay [7], 0.507; in assay [8] it was 1.56; in assay [9], 1.1; in [10], 0.263. For the same compound, the z-score in assay [2] was 0.28 (inactive); in assay [3], -0.0472 (inactive); in assay [4], 5.03 (inactive); in assay [6] it was 0.611 (inactive).

`CO[C@H]1O[C@H](CO)[C@@H](OC(=O)Nc2ccccc2)[C@H](OC(=O)c2cc3ccccc3[nH]2)[C@H]1OC(=O)c1cc2ccccc2[nH]1`: the composite z-score in assay [1] is 0.499; in assay [5], 0.87; in assay [7] it was -0.0107; in assay [8], 0.248; in assay [9], 0.196; in assay [10], 0.0153. The z-score in [2] is -1.63 (inactive); in assay [3], -0.562 (inactive); in assay [4], 0.216 (inactive); in assay [6], 0.0433 (inactive).

With `CC(c1ccccc1)C(O)C1C=CC2C(=O)N(C)C(=O)C2N1Nc1ccccc1` (stereo not given), the composite z-score in assay [1] was 1.33; in assay [5], 2.99; in [7] it was 0.445; in assay [8] it was -0.194; in [9], 1.14; in [10], 0.0849. The z-score in assay [2] is 0.188 (inactive); in assay [3], 0.669 (inactive); in assay [4], 0.419 (inactive); in [6] it was -0.689 (inactive).

For the compound `[N-]=[N+]=NCc1ccccc1C[C@@]1(C(N)=O)N=C(c2ccc(OCCCO)cc2)O[C@@H]1c1ccccc1`, the composite z-score in assay [1] is 1.56; in assay [5] it was 3.59; in assay [7], 0.149; in assay [8], -0.734; in assay [9], -0.15; in [10] it was -0.108. Moreover, the z-score in assay [2] is -0.144 (inactive); in assay [3], 0.0313 (inactive); in assay [4], 13.3 (active); in assay [6], -0.412 (inactive).

Take `COCCOC(=O)N1C(=O)[C@@]2(c3cc(C#CC4=CCCCC4)ccc31)[C@H](c1ccccc1OCCO)N1[C@H](c3ccccc3)[C@H](c3ccccc3)OC(=O)[C@H]1[C@@H]2C(=O)N1CCN(c2ncccn2)CC1`: the composite z-score in assay [1] was 1.57; in [5], 0.456; in assay [7], -0.142; in assay [8], 0.729; in assay [9], 1.12; in assay [10], -0.067. The z-score was 0.218 (inactive) in [2], -0.377 (inactive) in [3], 2.44 (inactive) in assay [4] and 1.05 (inactive) in [6].

`COC(=O)[C@@]1(Cc2ccc(OC)cc2)[C@H]2c3cc(C(=O)N(C)C)n(Cc4ccc(C)o4)c3C[C@H]2CN1C(=O)c1ccccc1`: the composite z-score in [1] was 0.549; in [5] it was 3.6; in assay [7], 0.347; in [8], -0.263; in assay [9] it was 0.916; in [10], 0.229. Further, the z-score in assay [2] was -0.529 (inactive); in assay [3], 0.805 (inactive); in [4], 0.0527 (inactive); in assay [6] it was 0.527 (inactive).

Consider `CC1=C2[C@@H](CCc3ccccc3)OB(O)C[C@@H]2[C@@H]2C(=O)N(C)C(=O)[C@@H]2C1`, for which the composite z-score in [1] is 0.618; in assay [5], 0.299; in assay [7], -0.197; in [8], 0.446; in assay [9], 0.279; in assay [10], -0.0238. The z-score in assay [2] is -0.229 (inactive); in assay [3] it was -1.2 (inactive); in assay [4], -1.24 (inactive); in [6], -0.253 (inactive).

Turning to `CCOc1cc(C(O)C2C=CC3C(=O)NC(=O)C3N2Nc2ccc(Cl)cc2Cl)ccc1O` (stereo not given), the composite z-score in assay [1] is -1.54; in [5], 0.0486; in [7], 0.0717; in [8] it was -0.26; in assay [9] it was -1.31; in [10] it was -0.16. Also, the z-score in assay [2] was -1.36 (inactive); in [3], -1.29 (inactive); in assay [4], 0.339 (inactive); in assay [6], -0.847 (inactive).

For `COC(=O)c1c(CC[C@@H](CO)NC(=O)N[C@@H](C)Cn2cc(-c3ccccn3)nn2)oc(C(C)=O)c1C(=O)OC`, the composite z-score in assay [1] was 1.39; in assay [5] it was 1.42; in assay [7], -0.115; in assay [8] it was 1.43; in assay [9], 0.794; in assay [10], -0.164. Further, the z-score was -0.441 (inactive) in assay [2], -0.705 (inactive) in [3], 0.198 (inactive) in assay [4] and -0.608 (inactive) in [6].

Regarding `C[N+](C)(C)CCCCCCNC(=O)[C@@H]1C[C@@H]2C(=O)N3CCC[C@H]3C(=O)N2[C@@H]1c1ccc(O)cc1`, the composite z-score is 1.43 in assay [1]; 2.9 in [5]; -0.0216 in assay [7]; 1.4 in assay [8]; 1.03 in [9]; 0.0401 in [10]. For the same compound, the z-score in assay [2] is -0.913 (inactive); in assay [3], 0.214 (inactive); in [4] it was -0.696 (inactive); in [6], 0.2 (inactive).

In the case of `CCCC[C@@H](O)C1=C(COc2ccccc2)C[C@H]2C(=O)N(Cc3ccccc3)C(=O)[C@H]2[C@H]1CO`, the composite z-score in assay [1] is 0.287; in assay [5], 0.492; in [7], -0.0907; in assay [8], 0.517; in assay [9], 0.323; in assay [10] it was -0.0828. Also, the z-score in assay [2] is 0.298 (inactive); in assay [3] it was -0.336 (inactive); in [4], 0.361 (inactive); in [6], 0.672 (inactive).

In the case of `O=C(NCc1ccc(F)cc1)[C@H]1C[C@H]2C(=O)NCC(=O)N2[C@H]1c1ccc(O)cc1`, the composite z-score is 1.55 in [1]; 1.22 in assay [5]; 0.372 in assay [7]; 1.35 in assay [8]; 0.0831 in assay [9]; -0.334 in assay [10]. Further, the z-score is 1.29 (inactive) in assay [2], 1.01 (inactive) in [3], 1.56 (inactive) in assay [4] and 0.816 (inactive) in [6].

Turning to `COc1cc(OC)c(C(O)C2C=CC3C(=O)N(Cc4ccccc4)C(=O)C3N2n2cnnc2)cc1Br` (stereo not given), the composite z-score in assay [1] was 1.11; in assay [5], 2.89; in [7] it was 0.0208; in [8] it was 0.404; in assay [9] it was 1.07; in [10] it was -0.0343. Besides, the z-score is -1.92 (inactive) in [2], -1.73 (inactive) in assay [3], 0.027 (inactive) in assay [4] and -1.21 (inactive) in assay [6].

`CCOC(=O)C[C@H]1[C@H](OC(=O)Cc2ccc3c(c2)OCO3)[C@@H](NC(=O)c2ccc3ccccc3n2)c2cc(OCCCO)ccc2N1C(=O)c1ccccc1`: the composite z-score was 0.299 in [1]; 0.604 in assay [5]; 0.0209 in assay [7]; 0.257 in [8]; 0.363 in assay [9]; -0.0039 in assay [10]. Further, the z-score in assay [2] is 0.131 (inactive); in [3], -0.931 (inactive); in assay [4], 0.336 (inactive); in assay [6], 0.887 (inactive).

As to `Cc1ccc(C(C)CC(O)C2C=CC3C(=O)N(c4ccccc4)C(=O)C3N2Nc2ccccc2)o1` (stereo not given), the composite z-score is 1.53 in assay [1]; 3.09 in [5]; 0.326 in [7]; -0.0381 in assay [8]; 1.04 in assay [9]; 0.216 in assay [10]. The z-score in [2] is 0.568 (inactive); in assay [3], -0.132 (inactive); in assay [4], 0.144 (inactive); in assay [6], -0.866 (inactive).
